This is a sample that favours compounds with a hit; in the whole collection about 19% have one here.
DT40 TDP1 no CPT: qHTS for Inhibitors of human tyrosyl-DNA phosphodiesterase 1 (TDP1): qHTS in cells in absence of CPT; DT40 Tdp1-/- hTDP1 cells, no CPT, ATP luminescence, 48 h; Potency, µM (highest dose often 46.2 µM), for the others: at the highest dose activity change, negative = growth inhibition, most hits filed as inhibitors; hit rate 15% among 420,000; note: potency is the fitted concentration of half-maximal effect; % is set by controls: 0 for no effect and ±100 for the full control effect; nearly all actives have a fitted effect of over 55% in size
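DT40 Tdp1-/-;hTDP1 cells, no CPT (DMSO vehicle only), 400 cells/well; compounds pin-transferred; ≥48 hr, 37 °C; CellTiter-Glo 30 min RT dark, luminescence read.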
TDP1 block: blocks human tyrosyl-DNA phosphodiesterase 1; recombinant TDP1, AlphaScreen DNA substrate cleavage; Potency, µM (doses to about 130 µM), for the others: at the highest dose activity change, negative = inhibition, actives largely listed as inhibitors; hit rate 0.28% among 350,000; note: potency is the fitted concentration of half-maximal effect; % is set by controls: 0 for no effect and ±100 for the full control effect; nearly all actives have a fitted effect of over 40% in size
Target sequence (Q9NUW8 whole entry, looked up): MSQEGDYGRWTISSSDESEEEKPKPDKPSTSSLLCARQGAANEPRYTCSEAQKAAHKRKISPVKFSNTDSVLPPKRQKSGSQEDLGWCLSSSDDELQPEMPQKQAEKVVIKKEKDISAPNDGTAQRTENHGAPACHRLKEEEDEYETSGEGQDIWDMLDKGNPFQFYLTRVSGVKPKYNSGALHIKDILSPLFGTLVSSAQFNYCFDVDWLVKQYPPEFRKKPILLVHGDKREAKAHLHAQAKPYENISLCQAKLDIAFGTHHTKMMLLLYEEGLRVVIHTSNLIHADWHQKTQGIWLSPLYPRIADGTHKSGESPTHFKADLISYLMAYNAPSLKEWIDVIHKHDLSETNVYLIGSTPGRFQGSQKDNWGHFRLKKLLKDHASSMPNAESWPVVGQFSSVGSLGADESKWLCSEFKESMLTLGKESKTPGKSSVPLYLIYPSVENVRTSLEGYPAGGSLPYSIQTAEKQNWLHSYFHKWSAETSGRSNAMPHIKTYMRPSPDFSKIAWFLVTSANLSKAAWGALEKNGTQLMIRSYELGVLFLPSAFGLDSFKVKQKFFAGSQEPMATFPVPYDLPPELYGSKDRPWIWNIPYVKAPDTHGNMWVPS
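E. coli-derived human Tdp1, 1 nM final. Cpd preinc 15 min RT; substrate 15 nM final, 5 min RT; AS bead mix 10 ug/ml final, 10 min RT. Signal loss = tyrosine-FITC cleavage. No-enzyme wells = max signal.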
HepG2 tox: kills HepG2 cells in TGF-b inhibitor counter-screen; HepG2 CAGA-GFP viability, ATP luminescence, 18 h; hit rate 0.76% among 410,000; Potency, µM (titrated, usually from 46.1 µM), for the others: at the highest dose activity change, negative = cytotoxicity, usual class: cytotoxic; AID 588856; note: potency is the fitted concentration of half-maximal effect
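CellTiter-Glo luminescence gave cytotoxicity after 18 hours at 37 degrees C. The cells were HepG2 CAGA-GFP in 1% FBS DMEM, stimulated with 500 pg/mL TGF-beta after compound addition. %Activity was normalised to no-cell wells (complete cell-killing) and DMSO (no toxicity), and curves were fitted and classified.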
DT40 TDP1 CPT: DT40-hTDP1 cell growth loss with CPT; chicken DT40 Tdp1-/-;hTDP1 cells + 20 nM CPT, ATP luminescence, 48 h; Potency, µM (highest dose often 46.2 µM), without a hit: top-dose activity change, negative = growth inhibition, hits mostly inhibitors; hit rate 12% among 420,000; AID 686979; note: potency is the fitted concentration of half-maximal effect; % is set by controls: 0 for no effect and ±100 for the full control effect; nearly all actives have a fitted effect of over 55% in size
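Cell growth measured by CellTiter-Glo luminescence after a minimum 48 h, 37 C compound exposure with 20 nM CPT in Tdp1-knockout DT40 cells stably expressing hTDP1, seeded 400/well; qHTS titration format.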
IL1B secr inh: inhibitors of inflammasome signaling (IL-1 beta secretion) | hit rate 4.7% among 360,000 | activity change, % at 57.5 µM | THP-1 LPS/ATP IL-1B secretion, AlphaLISA, 16 h; stronger effect = lower value; in the data active = activity change below about -50%; inconclusive = mostly about -30% to -49%; note: % is set by controls: 0 for no effect and ±100 for the full control effect
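THP-1 cells pretreated 1 hr with compounds (up to 57.5 uM final), then stimulated with LPS (250 ng/mL final) plus ATP (1.25 mM final); secreted IL-1B measured by AlphaLISA after 16 hr, decreased signal indicating inhibition.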
TGFb SMAD3 inh: blocks TGF-b signaling; HepG2 CAGA-GFP TGF-b/SMAD3 reporter, GFP fluorescence, 18 h; TGF-beta stimulated, 500 pg/mL final; Potency, µM (series often up to 46.1 µM), for inactives: at the top dose activity, negative = inhibition, actives largely listed as inhibitors; hit rate 1.2% among 410,000; AID 588855; note: potency is the fitted concentration of half-maximal effect; % is set by controls: 0 for no effect and ±100 for the full control effect; nearly all actives have a fitted effect of over 65% in size
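Read-out: total well GFP (ex488/em500-530) summed from mean per-cell fluorescence. Cells: HEPG2 CAGA-GFP, 1% FBS DMEM, 18 h at 37 degrees C with 500 pg/mL final TGF-beta. Unstimulated wells served as the full-inhibition control; stimulated DMSO wells = 0%.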
* marks the source's active call; other numbers are inactive results; ? = inconclusive; nt = no result shown; [ ] = dose if it differs, or a comment. Unless noted, calls come from the whole dose curve; as a rule, active = well fitted curve in the direction sought with a large enough effect; inconclusive = small, poorly fitted or top-dose-only effect, or another doubt; inactive = no such curve, though single readings can be large; an effect the other way counts as inactive or inconclusive.

SMILES	DT40 TDP1 no CPT	TDP1 block	HepG2 tox	DT40 TDP1 CPT	IL1B secr inh	TGFb SMAD3 inh
CC(CC(=O)Nc1ccc(Cl)c([N+](=O)[O-])c1)c1ccccc1 (stereo not drawn)	?	-4%	-32%	?	-91*	?
CCOc1ccc(C(C(=O)NC2CCCC2)N(CCCO)C(=O)c2ccc(-c3ccccc3)[nH]2)cc1 (stereo not drawn)	18µM*	8%	-2%	21µM*	-21	-22%
Nc1ncc([N+](=O)[O-])c(Oc2ccccc2F)n1	-7%	3%	-1%	-9%	6	4%
Cc1ccc2c(c1)cc1c(=O)n(CC(=O)NC(C)CCc3ccccc3)nc(C)n12 (stereo not drawn)	-16%	-1%	10%	-7%	nt	-2%
Cc1cc(C)cc(NC(=O)c2cc(C)nc3c2c(C)nn3-c2ccccc2)c1	nt	2%	-3%	nt	nt	4%
Cn1cc(-c2cc3n(n2)CCC(=O)N3CCCC(=O)Nc2ccccc2Cl)c2ccccc21	18µM*	5%	-37%	18µM*	nt	?
CC1Cc2ccccc2N1C(=O)CSc1nc(-c2ccccc2)cs1 (stereo not drawn)	26µM*	1%	-40%	?	-21	-1%
CC1=CC(=O)N(c2cccc3c(N4C(=O)C=C(C)C4=O)cccc23)C1=O	2.9µM*	nt	-21%	1.8µM*	-81*	-20%
CC(=O)c1ccc(N2CCN(C(=O)Nc3cccc(F)c3)CC2)cc1	?	2%	-10%	21µM*	-5	0%
CCOc1ccc(CCNC(=O)c2cn(C)c3ccc(S(=O)(=O)N4CCCCCC4)cc3c2=O)cc1OCC	?	2%	8%	?	nt	-10%
COc1ccccc1C1CN(Cc2cccc(C)n2)Cc2ccccc2O1 (stereo not drawn)	16µM*	nt	nt	-30%[9.04 µM]	nt	nt
COc1ccc(C2=CC(c3cc(Br)ccc3F)n3c(nc4ccccc43)N2)cc1 (stereo not drawn)	?	6%	-22%	?	nt	24%
Cn1nnnc1Sc1ncnc2scc(-c3ccc(Br)cc3)c12	nt	4%	16µM*	nt	nt	?
CCOC(=O)CN1C(=O)C(O)(CC(=O)c2cccc(OC)c2)c2ccccc21 (stereo not drawn)	16µM*	3%	2%	?	17	0%
Cc1cccc(NC(=O)CSc2ncc(-c3ccc(Br)cc3)[nH]2)c1	?	2%	13µM*	23µM*	nt	?
COc1cc(OC)cc(C(=O)Nc2nc(-c3nnn(-c4ccc(F)c(Cl)c4)c3C)ns2)c1	?	-5%	-64%	?	nt	?
Cc1ccc(Cl)cc1Nc1sc(C(=O)c2ccc(F)cc2)c(N)c1S(C)(=O)=O	?	8%	-34%	16µM*	nt	?
O=C(CSc1nc2ncccc2[nH]1)NCCc1ccccc1	6%	nt	1%	1%	-10	5%
C/C=C/c1ccc(OCC(O)CNCCc2ccc(OC)cc2)c(OC)c1 (stereo not drawn)	?	nt	-41%	?	?	?
CCOC(=O)/C=c1\s/c(=C\c2ccc(C#N)cc2)c(=O)n1CC(=O)NCc1ccco1	-13%	3%	-15%	18%	0	-15%
CCN(C(=O)c1cn(C)c(=O)c2ccccc12)c1cccc(C)c1	?	9%	-25%	-30%	nt	10%
COc1c2c(cc3c1C(CC(O)C(C)C)N(C)CC3)OCO2 (stereo not drawn)	-13%[9.04 µM]	4%	nt	6%[9.04 µM]	nt	nt

From PubChem
